Structures are written as SMILES. Several values for one entry are separate records, joined by “and”; a condition that tells them apart may be missing. Equal values may be shown once. Records with an inconclusive call do not appear. Activity calls are given as the source filed them.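 How the source made its calls, unless noted: active means compounds whose cell count with miR-34 switched on is under 0.7 times the count with it off; inactive means the rest.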

Assay [1] can be described thus: hESC survival regulators, cell-based (AID 493140; call rule not given here;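 further: cells exposed to compounds for four days before counting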). The following applies: human embryonic stem cell survival screen; stronger effect = higher value.
Assay [2] in a line: sensitizers of A549 cells to miR-34 induction, primary screen, imaging, A549 dox-inducible miR-34, nuclei and caspase counts (AID 1347080). The settings on record: A549 miR-34 inducible, Hoechst nuclei count, 48 h.
Assay [3] has as its target ATP-dependent translocase ABCB1 (Homo sapiens) (UniProt P08183). Kind of assay: MDR1 (ABCB1) efflux transporter inhibition, cell-based (AID 377; in the data active means fluorescence slope change above about 50%). The following applies: MDR1-expressing cells, fluorescent substrate accumulation slope; stronger effect = higher value; concentration not given here.
Assay [4] is described as follows: liver-stage malaria parasite growth inhibition, primary screen, cell-based, HepG2, luciferase luminescence, HepG2 viability (AID 624349; in the data active means parasite load remaining mostly below about 12%, no sharp cut-off; inactive means mostly above about 10%;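 further: 100% = mean of DMSO negative control wells on the same plate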). The settings on record: P. berghei liver stage in HepG2, luciferase luminescence, concentration not given here; parasite load remaining: stronger effect = lower value; viability: measured here: HepG2 viability without parasites.
[5] abbreviates: stronger effect = lower value, cell number ratio, induced over uninduced.
[6] abbreviates: measured here: relative caspase fold change +Dox/-Dox.
[7] abbreviates: measured here: total cells with miR-34 induction, stronger effect = lower value.
Setting [8] is: measured here: total cells without miR-34 induction.

ATP-dependent translocase ABCB1 (Homo sapiens), sequence (P08183 whole entry, looked up): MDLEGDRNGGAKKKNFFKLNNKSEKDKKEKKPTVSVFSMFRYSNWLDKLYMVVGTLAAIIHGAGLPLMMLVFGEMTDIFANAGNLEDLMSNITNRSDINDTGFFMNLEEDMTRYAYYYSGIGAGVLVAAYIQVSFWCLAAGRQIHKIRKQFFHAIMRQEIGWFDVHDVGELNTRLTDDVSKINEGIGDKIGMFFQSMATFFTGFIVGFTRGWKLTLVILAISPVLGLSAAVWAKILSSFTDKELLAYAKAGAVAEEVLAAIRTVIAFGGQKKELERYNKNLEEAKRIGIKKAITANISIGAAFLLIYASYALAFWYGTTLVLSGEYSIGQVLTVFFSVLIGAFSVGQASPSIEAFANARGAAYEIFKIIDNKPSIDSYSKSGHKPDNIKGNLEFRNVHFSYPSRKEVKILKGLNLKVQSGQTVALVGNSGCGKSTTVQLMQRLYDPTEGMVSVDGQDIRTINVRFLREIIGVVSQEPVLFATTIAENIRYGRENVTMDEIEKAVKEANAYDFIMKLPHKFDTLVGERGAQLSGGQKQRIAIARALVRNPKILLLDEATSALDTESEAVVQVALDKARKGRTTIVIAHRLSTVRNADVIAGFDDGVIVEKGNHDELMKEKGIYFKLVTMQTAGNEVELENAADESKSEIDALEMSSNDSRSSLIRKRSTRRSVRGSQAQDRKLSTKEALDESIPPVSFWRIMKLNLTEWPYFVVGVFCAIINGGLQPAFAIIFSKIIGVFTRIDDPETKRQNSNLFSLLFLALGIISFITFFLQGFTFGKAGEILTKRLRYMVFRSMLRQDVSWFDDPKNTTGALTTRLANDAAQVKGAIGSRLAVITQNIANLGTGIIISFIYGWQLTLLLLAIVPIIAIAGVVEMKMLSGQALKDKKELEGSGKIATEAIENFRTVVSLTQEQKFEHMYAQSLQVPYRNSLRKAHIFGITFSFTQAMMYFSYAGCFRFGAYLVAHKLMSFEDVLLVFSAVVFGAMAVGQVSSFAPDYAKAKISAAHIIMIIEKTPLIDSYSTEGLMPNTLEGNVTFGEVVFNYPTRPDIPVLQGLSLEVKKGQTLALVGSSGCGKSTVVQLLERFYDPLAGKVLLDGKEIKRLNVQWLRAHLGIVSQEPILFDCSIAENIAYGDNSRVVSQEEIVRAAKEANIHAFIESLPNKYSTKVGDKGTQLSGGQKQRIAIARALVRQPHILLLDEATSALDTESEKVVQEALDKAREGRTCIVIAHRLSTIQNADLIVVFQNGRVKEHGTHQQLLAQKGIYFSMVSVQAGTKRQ

Regarding `CCCCCCCCCCCCCCCC(=O)C1=C(O)C(CO)OC1=O` (stereo not given), the survival in assay [1] was 98.2 (inactive). Also, the fold change in assay [2] (setting [5]) is 0.877 (inactive); in assay [2] (setting [6]) it was 0.963. Besides, the cell count in assay [2] (setting [7]) worked out at 5220; in assay [2] (setting [8]), 5960.
For `CCCCCCCCCCCCCCCCOCC(COP(=O)([O-])OCC[N+](C)(C)C)OC` (stereo not given), in assay [1], the survival is 64.4 (inactive). The fold change in assay [2] (setting [5]) is 0.921 (inactive); in assay [2] (setting [6]), 1.04. For the same compound, the figures for the cell count in assay [2] (setting [7]) and in assay [2] (setting [8]) were 5520 and 5990, respectively.
On the same counts, the results for `CCCCCCCCCCCCCCC[C@@H](O)[C@H](CO)NC(C)=O` are 81.5 (inactive), 1.08 (inactive), 1, 5490 and 5090.
Consider `CCCCCCCCCCCCCCCCOC[C@H](COP(=O)([O-])OCC[N+](C)(C)C)OC(=O)NC`, for which, in assay [1], the survival is 80.6 (inactive). The fold change in assay [2] (setting [5]) was 0.941 (inactive) and 0.889 (inactive); in assay [2] (setting [6]), 1.15 and 1.06. Also, the cell count is 5360 and 4990 in assay [2] (setting [7]); 5690 and 5620 in assay [2] (setting [8]).
With `C[C@H](CCC(=O)NCC(=O)O)[C@H]1CC[C@H]2[C@@H]3[C@H](O)C[C@@H]4C[C@H](O)CC[C@]4(C)[C@H]3C[C@H](O)[C@]12C`, the fluorescence slope change in assay [3] is 91% (active). In assay [1], the survival is 14.6 (inactive). The parasite load remaining in assay [4] was 142% (inactive) and 80.1% (inactive). Besides, the viability in assay [4] was 103% and 76.4%. Moreover, the fold change in assay [2] (setting [5]) was 0.862 (inactive); in assay [2] (setting [6]) it was 1.21. In addition, the results for the cell count in assay [2] (setting [7]) and in assay [2] (setting [8]) were 8770 and 10200, respectively.
In the case of `CCCCC[C@H](O)/C=C/[C@@H]1[C@@H](CC(=O)CCCCC(=O)O)[C@@H](O)C[C@H]1O`, the survival in assay [1] is 129 (inactive). In addition, the fold change in assay [2] (setting [5]) was 0.992 (inactive) and 0.934 (inactive); in assay [2] (setting [6]), 1.02 and 1.32. In addition, the cell count was 5930 and 6160 in assay [2] (setting [7]); 5980 and 6600 in assay [2] (setting [8]).
In the case of `CC/C=C\C/C=C\C/C=C\C/C=C\C/C=C\C/C=C\CCC(=O)O[C@H](COCCCCCCCCCCCCCCCC)COP(=O)([O-])OCC[N+](C)(C)C`, the survival in assay [1] was 68.5 (inactive). The results for the fold change in assay [2] (setting [5]) and in assay [2] (setting [6]) were 1.06 (inactive) and 1.37, respectively. In addition, the cell count in assay [2] (setting [7]) is 5710; in assay [2] (setting [8]), 5380.
With `C[N+]1(C)C[C@@H](O)C[C@H]1C(=O)[O-]`, the fluorescence slope change in assay [3] is 28.3% (inactive). Also, the survival in assay [1] was 7 (inactive). Besides, the parasite load remaining in assay [4] is 117% (inactive). Moreover, the viability in assay [4] is 106%. The fold change in assay [2] (setting [5]) is 0.868 (inactive); in assay [2] (setting [6]), 1.07. Besides, the cell count in assay [2] (setting [7]) came to 8350; in assay [2] (setting [8]) it was 9610.
For `CCCCCCCCCCCCCCCCOCC(CO)OC` (stereo not given), the survival in assay [1] was 85.4 (inactive). Besides, the results for the fold change in assay [2] (setting [5]) and in assay [2] (setting [6]) were 1.02 (inactive) and 1.45, respectively. Besides, the values for the cell count in assay [2] (setting [7]) and in assay [2] (setting [8]) were 5930 and 5790, respectively.
Consider `CCCCCCCCCCCCCCCC(=O)NCCc1ccc(O)c(O)c1`, for which, in assay [1], the survival was 69.7 (inactive). For the same compound, the fold change was 0.93 (inactive) in assay [2] (setting [5]) and 0.624 in assay [2] (setting [6]). Further, the cell count turned out to be 5560 in assay [2] (setting [7]) and 5980 in assay [2] (setting [8]).
Take `CCCCC[C@H](O)/C=C/[C@@H]1[C@H]2C/C(=C/CCCC(=O)O)O[C@H]2C[C@H]1O`: the survival in assay [1] is 102 (inactive). Further, the fold change was 1.05 (inactive) in assay [2] (setting [5]); 1.16 and 1.02 in assay [2] (setting [6]). Moreover, the cell count in assay [2] (setting [7]) was 6320 and 6530; in assay [2] (setting [8]) it was 6040 and 6220.
Consider `CCCCC[C@H](O)/C=C/[C@@H]1[C@@H](C/C=C\CCCC(=O)O)[C@@H](O)C[C@@H]1O`, for which the survival in assay [1] was 97.2 (inactive). Moreover, the fold change in assay [2] (setting [5]) is 0.891 (inactive) and 0.917 (inactive); in assay [2] (setting [6]), 1.22 and 1.29. Further, the cell count in assay [2] (setting [7]) is 5840 and 5720; in assay [2] (setting [8]) it was 6560 and 6230.
Take `COc1ccc2c(OC)c3ccoc3nc2c1OC`: in assay [3], the fluorescence slope change is 16.3% (inactive). The survival in assay [1] was 3.67 (inactive). In assay [4], the parasite load remaining was 157% (inactive). Besides, the viability in assay [4] was found to be 95.8%. Moreover, the fold change in assay [2] (setting [5]) was 0.86 (inactive); in assay [2] (setting [6]) it was 1.16. The cell count is 8660 in assay [2] (setting [7]) and 10100 in assay [2] (setting [8]).
In the case of `CCCCCC(=O)CC[C@@H]1[C@@H](C/C=C\CCCC(=O)O)[C@@H](O)C[C@H]1O`, the survival in assay [1] was 82.4 (inactive). Besides, the fold change in assay [2] (setting [5]) was 0.925 (inactive); in assay [2] (setting [6]), 1.4. In addition, the figures for the cell count in assay [2] (setting [7]) and in assay [2] (setting [8]) were 5510 and 5950, respectively.
As to `O=C1C=CC(=O)c2c1ccc1c2ccc2ccccc21`, the fluorescence slope change in assay [3] is 25.9% (inactive). For the same compound, the survival in assay [1] is 5.83 (inactive). In assay [4], the parasite load remaining was 14.2% (inactive) and 61.1% (inactive). Besides, the viability in assay [4] is 64.9% and 72.9%. The values for the fold change in assay [2] (setting [5]) and in assay [2] (setting [6]) were 0.87 (inactive) and 1.13, respectively. The cell count in assay [2] (setting [7]) was 7950; in assay [2] (setting [8]), 9140.
For `CCCCC/C=C\C[C@@H](O)/C=C/C=C\C/C=C\CCCC(=O)O`, in assay [1], the survival was 89.3 (inactive). In addition, the fold change in assay [2] (setting [5]) is 0.841 (inactive); in assay [2] (setting [6]), 1.54. Besides, the cell count is 4740 in assay [2] (setting [7]) and 5630 in assay [2] (setting [8]).
For `COC(=O)C1=CO[C@@H](C)[C@H]2CN3CCc4c([nH]c5ccccc45)[C@@H]3C[C@H]12`, the fluorescence slope change in assay [3] is 76.8% (active). Also, in assay [1], the survival is 10.5 (inactive). The parasite load remaining in assay [4] was 108% (inactive) and 62.6% (inactive). Further, the viability in assay [4] is 97.4% and 74.1%. In addition, the fold change in assay [2] (setting [5]) was 0.773 (inactive); in assay [2] (setting [6]), 1.63. In addition, the cell count in assay [2] (setting [7]) stood at 5880; in assay [2] (setting [8]) it was 7600.
Regarding `C=C1CC[C@H](O)C/C1=C/C=C1\CCC[C@]2(C)[C@@H]([C@H](C)CC[C@@H](O)C(C)(C)O)CC[C@@H]12`, the survival in assay [1] was 80.4 (inactive). The results for the fold change in assay [2] (setting [5]) and in assay [2] (setting [6]) were 1.03 (inactive) and 1.15, respectively. In addition, the cell count was determined as 5660 in assay [2] (setting [7]) and 5500 in assay [2] (setting [8]).
Take `CCCCC[C@H](O)/C=C/[C@H]1OC(O)C[C@H](O)[C@@H]1C/C=C\CCCC(=O)O` (stereo not given in full): the survival in assay [1] was 96.2 (inactive). Also, the values for the fold change in assay [2] (setting [5]) and in assay [2] (setting [6]) were 0.852 (inactive) and 1.59, respectively. Besides, the cell count in assay [2] (setting [7]) came to 5370; in assay [2] (setting [8]), 6300.
As for `CCCCCCCCCCCCCC(=O)N[C@H](C)[C@@H](O)c1ccccc1`, in assay [1], the survival is 87.5 (inactive). For the same compound, the fold change is 1.02 (inactive) in assay [2] (setting [5]); 1.49 and 1.71 in assay [2] (setting [6]). Also, the cell count was 5830 and 6030 in assay [2] (setting [7]); 5700 and 5920 in assay [2] (setting [8]).
As for `CCCCCC(=O)/C=C/[C@@H]1[C@@H](C/C=C\CCCC(=O)O)[C@@H](O)C[C@H]1O`, in assay [1], the survival is 66.1 (inactive). Also, the fold change in assay [2] (setting [5]) was 1.04 (inactive); in assay [2] (setting [6]), 1.11. Besides, the cell count in assay [2] (setting [7]) was found to be 6170; in assay [2] (setting [8]), 5940.

A word on the viability: it is a read-out of living cells in per cent, often relative to untreated cells.
